12-LOX inh = ALOX12 (human) lipoxygenase inhibition; purified 12hLO, xylenol orange hydroperoxide absorbance; 580,000 tested, 1.1% active; P18054; Potency, µM (series often up to 108 µM), for inactives: at the top dose activity change, negative = inhibition, usual class: inhibitors; also: % is scaled to controls: 0 for no effect and ±100 for the full control effect
Target sequence (P18054 whole entry, looked up): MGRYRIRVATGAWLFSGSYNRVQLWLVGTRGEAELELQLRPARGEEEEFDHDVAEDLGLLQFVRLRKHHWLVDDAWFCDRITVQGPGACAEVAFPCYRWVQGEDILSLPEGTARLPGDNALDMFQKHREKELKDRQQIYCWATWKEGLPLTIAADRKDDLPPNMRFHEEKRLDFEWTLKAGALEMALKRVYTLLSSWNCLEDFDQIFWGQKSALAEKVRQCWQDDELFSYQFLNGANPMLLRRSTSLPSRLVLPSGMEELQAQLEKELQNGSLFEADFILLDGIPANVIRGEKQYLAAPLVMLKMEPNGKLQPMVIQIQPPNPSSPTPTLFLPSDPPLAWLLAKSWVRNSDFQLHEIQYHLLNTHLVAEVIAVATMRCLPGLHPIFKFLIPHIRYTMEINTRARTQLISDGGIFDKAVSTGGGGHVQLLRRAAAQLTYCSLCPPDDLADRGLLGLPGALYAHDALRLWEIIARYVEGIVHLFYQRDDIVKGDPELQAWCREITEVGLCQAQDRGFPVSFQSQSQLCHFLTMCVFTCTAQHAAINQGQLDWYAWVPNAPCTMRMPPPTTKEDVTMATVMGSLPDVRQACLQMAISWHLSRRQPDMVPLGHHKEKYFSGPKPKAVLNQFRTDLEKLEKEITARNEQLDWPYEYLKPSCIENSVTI
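Purified human 12hLO at 150 nM in 25 mM Hepes, 0.01% Triton X-100, pH 7.0, preincubated 15 min at room temperature with compound. Reaction started with 40 uM arachidonic acid, 30 min at room temperature. Hydroperoxide measured by Fe-xylenol orange, 573/405 nm absorbance ratio.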
HepG2 tox-1 = kills HepG2 cells in TGF-b inhibitor counter-screen | 410,000 tested, 0.76% active | AID 588856 | HepG2 CAGA-GFP viability, ATP luminescence, 18 h | Potency, µM (doses to about 46.1 µM), inactives show at the highest dose activity change, negative = cytotoxicity, hits mostly cytotoxic
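CellTiter-Glo luminescence gave cytotoxicity after 18 hours at 37 degrees C. The cells were HepG2 CAGA-GFP in 1% FBS DMEM, stimulated with 500 pg/mL TGF-beta after compound addition. %Activity was normalised to no-cell wells (complete cell-killing) and DMSO (no toxicity), and curves were fitted and classified.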
TGFb inhibitor = TGF-b pathway inhibition; HepG2 CAGA-GFP TGF-b/SMAD3 reporter, GFP fluorescence, 18 h; TGF-beta stimulated, 500 pg/mL final; Potency, µM (doses to about 46.1 µM), for the others: at the highest dose activity, negative = inhibition, actives largely listed as inhibitors; 410,000 tested, 1.2% active; AID 588855; also: % is scaled to controls: 0 for no effect and ±100 for the full control effect; nearly all actives have a fitted effect of over 65% in size
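TGF-beta reporter screen: HEPG2 CAGA-GFP, 1% FBS, 500 pg/mL TGF-beta final, 18 h; per-cell GFP summed per well; curves fitted and categorized by class.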
ATXN viability = viability counter-screen for ATXN expression inhibitors | S2 cells (HEK-293 line with an ATXN2-luciferase reporter) viability, CellTiter-Fluor protease fluorescence, 24 h | Potency, µM (highest dose often 56.7 µM), most hits filed as cytotoxic | 400,000 tested, 0.49% active | AID 651635; also: nearly all actives have a fitted effect of over 40% in size
ATXN2 expr inh = reduces ATXN2 reporter expression in HEK-293 cells; HEK-293 ATXN2-luciferase reporter, luminescence, 24 h; AID 1745845; Potency, µM (highest dose often 57 µM), for the others: top-dose activity change, negative = inhibition, usual class: inhibitors; 360,000 tested, 0.72% active; also: % is scaled to controls: 0 for no effect and ±100 for the full control effect; nearly all actives have a fitted effect of over 55% in size
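ATXN2-luciferase reporter cells (luciferase flanked by upstream and downstream ATXN2 gene portions) were treated 24 h at 37 °C with compounds at up to 57 uM. SteadyGlo luminescence gave expression; GF-AFC fluorescence gave viability.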
TGFb confirm = confirmation of TGF-b signaling inhibitors in HepG2 reporter cells | shares compounds with TGFb inhibitor | 1,600 tested, 63% active | HepG2 CAGA-GFP TGF-b reporter, GFP fluorescence, 18 h; cells stimulated with TGF-beta, 500 pg/mL | Potency, µM (doses to about 46.1 µM), inactives show at the top dose activity, negative = inhibition, most hits filed as inhibitors; also: % is scaled to controls: 0 for no effect and ±100 for the full control effect; nearly all actives have a fitted effect of over 65% in size
HepG2 tox-2 = counter-screen for TGF-b inhibitors: cytotoxicity in HepG2 cells | shares compounds with TGFb inhibitor | HepG2 CAGA-GFP viability, ATP luminescence, 18 h; cells stimulated with TGF-beta, 500 pg/mL | Potency, µM (titrated, usually from 46.1 µM), for the others: top-dose activity, negative = cytotoxicity, most hits filed as inhibitors | 1,600 tested, 27% active | AID 720535; also: % is scaled to controls: 0 for no effect and ±100 for the full control effect; nearly all actives have a fitted effect of over 70% in size
TGFb CCL64 inh = blocks TGF-b signaling in CCL64 reporter cells; shares compounds with TGFb inhibitor; CCL64 CAGA-GFP reporter, TGF-b stimulated, GFP fluorescence, 18 h; Potency, µM (top dose mostly 46.1 µM), for the others: top-dose activity, negative = inhibition, usual class: inhibitors; 1,600 tested, 41% active; AID 720536; also: nearly all actives have a fitted effect of over 65% in size
COP TGFb inh = TGF-b inhibition validated with COP promoter | 1,600 tested, 3% active | HepG2 COP-GFP TGF-b reporter, GFP fluorescence, 18 h; cells stimulated by added recombinant TGF-beta | shares compounds with TGFb inhibitor | Potency, µM (doses to about 46.1 µM), inactives show top-dose activity, negative = inhibition, most hits filed as inhibitors | AID 720537; also: nearly all actives have a fitted effect of over 70% in size
* = called active by the depositor; i = inactive; ? = inconclusive; . = no result shown; [ ] = remark or other dose. Most compounds without a hit are left out; they make up all but 2.7% or so of the library. Calls follow the shape of the dose curve; as a rule, active = well fitted curve in the direction sought with a large enough effect; inconclusive = small, poorly fitted or top-dose-only effect, or another doubt; inactive = no such curve, though single readings can be large; an effect the other way counts as inactive or inconclusive. Potency is read from the fitted curve at half-maximal effect.

SMILES	12-LOX inh	HepG2 tox-1	TGFb inhibitor	ATXN viability	ATXN2 expr inh	TGFb confirm	HepG2 tox-2	TGFb CCL64 inh	COP TGFb inh
CC(C)(C)C(=O)/C(=C/c1ccc(Cl)cc1)n1cncn1	0%	-115%	10µM*	10µM*	.	21µM*	?	?	65%
O=C(c1cc(COc2cccc(C(F)(F)F)c2)on1)N1CCC(c2ccccc2)CC1	20%	-1%	?	i	-4%	.	.	.	.
COc1ccc(OC/C(O)=C(\C#N)c2nc3ccccc3[nH]2)cc1	-4%	-2%	9%	i	-31%	.	.	.	.
CCOC(=O)c1ccc(N2C(=O)c3n[nH]c(-c4ccco4)c3C2c2cccnc2)cc1 (centres undefined)	12%	.	.	.	.	.	.	.	.
O=S1(=O)Nc2c(cc(Cl)c3ccc(Cl)nc23)-c2ccccc21	.	2%	-1%	.	.	.	.	.	.
Cc1noc(C)c1S(=O)(=O)Nc1ccc2c(c1)C(=O)N([C@@H](C)CO)C[C@H](C)[C@@H](CN(C)Cc1ccc(C(F)(F)F)cc1)OCCCC[C@H](C)O2	-36%	-47%	10µM*	.	?	?	?	33µM*	68%
Nc1ccccc1C(=O)NC(=O)Nc1ccc(Oc2ncc(Br)cn2)c(Cl)c1	-25%	0%	?	?	-9%	?	-8%	5.8µM*	-18%
COc1nc(OCC#N)nc(N2CCOCC2)n1	4%	.	.	.	.	.	.	.	.
CCCCc1ccc(NC(=O)CN(C)CC(=O)Nc2ccccc2Cl)cc1	80%	-33%	22µM*	i	-10%	?	3%	?	1%
C[C@@H](NCc1ccccc1)c1onc(-c2ccc(F)cc2)c1C(=O)O	-1%[176 µM]	.	.	.	.	.	.	.	.
O=C(C[C@H]1C/C=C\CC[C@H](Cc2ccc(F)cc2)C(=O)O[C@@H](c2ccccc2)CNC1=O)N[C@@H](CO)Cc1ccccc1	14%	-114%	7.1µM*	?	?	?	?	13µM*	25%
O=C(/C=C/c1ccccc1Cl)c1ccc(O)cc1	?	-29%	?	i	13%	.	.	.	.
COCCNC(=O)N1CCC(OC2CCN(Cc3ccccc3)CC2)CC1	85%	.	.	.	.	.	.	.	.
CC(C)N1C(=O)C2(CCN(C(=O)c3ccc(Cl)cc3)C2)c2ccccc21 (centres undefined)	-1%[6.33 µM]	.	.	.	.	.	.	.	.
Cn1nc(C(=O)Nc2cccc3cnccc23)c2ccccc2c1=O	-27%	.	.	.	.	.	.	.	.
O=C(O)c1ccc(NC(=O)c2ccc(Br)o2)c(NC(=O)c2ccc(Br)o2)c1	1%	.	.	.	.	.	.	.	.
FC(F)(F)c1ccccc1Cc1c(-c2ccccc2)nc2ccc(Cl)cn12	2%	-23%	16µM*	i	40%	?	-16%	-1%	7%
O=C(Nc1cccc(NC(=O)c2cccs2)c1)c1ccc([N+](=O)[O-])o1	-6%	22µM*	5.6µM*	?	?	5.2µM*	21µM*	12µM*	?

Compound activity (PubChem BioAssay)
